Among the data in PubChem BioAssay (NCI) are growth values, retold here.

About 83,000 compounds went through this panel and 20% of them were active in at least one assay; those are over-represented in the sample as a whole.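 Values shown are percent growth following 48 h exposure of cells in 96-well plates to a single concentration of compound; below 10 was considered active.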 A number with no mark means an inactive call. The source made the active and inactive calls.

Some test systems named below: DU-145 prostate; K-562 leukemia; MALME-3M melanoma; MDA-MB-231 breast; RXF 393 renal; SF-268 CNS; SF-295 CNS; SF-539 CNS; UACC-257 melanoma; M14 melanoma.
What all share (assay): NCI-60 one-dose screen, 48 h (100 = growth as untreated, 0 = no growth, -100 = all killed)
Settings in all cases: 10 µM unless noted

As to `Nc1ccc(/C=N/Nc2ccnc3c(N)cccc23)c2cccnc12`, the growth with DU-145 prostate was -49.1% (active); with K-562 leukemia, -55.7% (active); with MALME-3M melanoma it was 104%; in the assay with MDA-MB-231 breast, -66.6% (active); in the assay on RXF 393 renal, -72.5% (active); in the assay on SF-268 CNS, -61.8% (active). Moreover, the growth in the assay with SF-295 CNS was -75.6% (active); in the assay with SF-539 CNS, -94.9% (active); with UACC-257 melanoma it was 88.1%; with M14 melanoma, -78.6% (active).
`COc1ccc2c(c1)c(C(=O)c1nc(-c3cn(C)c4ccccc34)no1)cn2C`: the growth was 111% in the assay on DU-145 prostate; 72% in the assay with K-562 leukemia; 83.4% with MALME-3M melanoma; 104% in the assay with MDA-MB-231 breast; 100% in the assay with RXF 393 renal; 103% in the assay on SF-268 CNS. In addition, the growth is 90% with SF-295 CNS, 97.2% with SF-539 CNS, 89% in the assay with UACC-257 melanoma and 104% in the assay with M14 melanoma.
Regarding `Brc1ccc(/C=C(/C2=NCCN2)n2ccc3ccccc32)cc1`, the growth was 63.1% with DU-145 prostate; 45.7% in the assay on K-562 leukemia; 75.4% in the assay on MALME-3M melanoma; 58.9% with MDA-MB-231 breast; 50.6% in the assay on RXF 393 renal; 77.7% in the assay with SF-268 CNS. Besides, the growth in the assay on SF-295 CNS is 85.1%; in the assay on SF-539 CNS it was 88.8%; in the assay with UACC-257 melanoma, 78.8%; with M14 melanoma, 65.1%.
Consider `COc1ccc(Nc2nn3c(SCC(=O)c4ccc(C)cc4)nnc3s2)cc1`, for which the growth in the assay on DU-145 prostate is 101%; in the assay with K-562 leukemia, 83.5%; in the assay on MALME-3M melanoma it was 98.7%; in the assay with MDA-MB-231 breast it was 91.7%; in the assay on RXF 393 renal, 97.1%; with SF-268 CNS, 100%. In addition, the growth with SF-295 CNS was 100%; in the assay on SF-539 CNS it was 107%; in the assay on UACC-257 melanoma, 108%; in the assay on M14 melanoma, 99.2%.
Take `Cc1ccc(Cc2cnc(NC(=O)c3cc(C)oc3C)s2)cc1`: the growth in the assay on DU-145 prostate is 75.6%; in the assay with K-562 leukemia it was 29.5%; with MALME-3M melanoma, 85.2%; in the assay on MDA-MB-231 breast it was 79.6%; in the assay with RXF 393 renal, 58.7%; with SF-268 CNS, 67.8%. Also, the growth in the assay with SF-295 CNS was 66.6%; in the assay with SF-539 CNS, 76.8%; in the assay with UACC-257 melanoma, 94.2%; in the assay with M14 melanoma it was 70.8%.
For `N=C1/C(=C2\NC3C=CC=CC3S2)C(c2ccc(Cl)cc2)C2C(=O)N(c3ccccc3)C(=S)N12` (stereo not given), the growth in the assay with DU-145 prostate is 114%; in the assay on K-562 leukemia it was 102%; in the assay with MALME-3M melanoma, 100%; in the assay with MDA-MB-231 breast, 102%; in the assay on RXF 393 renal it was 95.7%; in the assay with SF-268 CNS, 99.5%. For the same compound, the growth in the assay on SF-295 CNS was 103%; in the assay with SF-539 CNS, 99.4%; with UACC-257 melanoma, 107%; with M14 melanoma, 102%.
Turning to `Nc1nc(N)c2c(n1)NC(c1ccc(Cl)cc1)CC(c1cccc(Nc3ccncc3)c1)=N2` (stereo not given), the growth in the assay on DU-145 prostate is 70%; in the assay on K-562 leukemia, 27%; in the assay with MALME-3M melanoma, 57%; in the assay on MDA-MB-231 breast, 49.8%; with RXF 393 renal it was 49.2%; in the assay with SF-268 CNS it was 61.7%. Also, the growth with SF-295 CNS was 64.5%; in the assay on SF-539 CNS, 63.5%; in the assay on UACC-257 melanoma, 52.3%; in the assay with M14 melanoma, 35.4%.
